Source: PubChem BioAssay
Hits are enriched below; roughly 11% of the tested compounds scored in any of these assays.
IL1B secr inh: qHTS for Inhibitors of Inflammasome Signaling: IL-1-beta AlphaLISA Primary Screen. THP-1 LPS/ATP IL-1B secretion, AlphaLISA, 16 h; stronger effect = lower value. actives 4.7% (n = 360,000). activity change, % at 57.5 µM. AID 743279, 2014; in the data active = activity change below about -50%; inconclusive = mostly about -30% to -49%
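Secreted IL-1B measured by AlphaLISA bead assay after 16 h compound exposure of THP-1 cells; compounds (final up to 57.5 uM) added 1 h before LPS (250 ng/mL) and ATP (1.25 mM) stimulation; lower signal means less secretion.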
MCF10A rerep: A quantitative high throughput screen for small molecules that induce DNA re-replication in MCF 10a normal breast cells | MCF 10A DNA re-replication, Hoechst nuclear intensity, 48 h | Potency, µM (top dose mostly 46.1 µM), most hits filed as activators | actives 2.9% (n = 350,000) | AID 624296, 2012; note: nearly all actives have a fitted effect of over 50% in size
SW480 rereplic: A quantitative high throughput screen for small molecules that induce DNA re-replication in SW480 colon adenocarcinoma cells; SW480 DNA re-replication, Hoechst DNA content imaging, 48 h; Potency, µM (titrated, usually from 46.1 µM), usual class: activators; actives 1.8% (n = 340,000); AID 624297, 2012; note: nearly all actives have a fitted effect of over 55% in size
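Cells (250 per well) received 23 nL compound or DMSO by pin tool and were kept 48 hr at 37 C, 5% CO2. Nuclei were then stained with Hoechst for 40 min and scanned for DNA content.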
RORgamma inh: qHTS for inhibitors of ROR gamma transcriptional activity. Nuclear receptor ROR-gamma (Mus musculus), P51450. Drosophila S2 Gal4-RORgamma UAS-luciferase reporter, 20 h. Potency, µM (doses to about 53.6 µM), usual class: inhibitors. actives 5.4% (n = 310,000); note: nearly all actives have a fitted effect of over 60% in size
Target sequence (P51450 whole entry, looked up, the tested form may be a part): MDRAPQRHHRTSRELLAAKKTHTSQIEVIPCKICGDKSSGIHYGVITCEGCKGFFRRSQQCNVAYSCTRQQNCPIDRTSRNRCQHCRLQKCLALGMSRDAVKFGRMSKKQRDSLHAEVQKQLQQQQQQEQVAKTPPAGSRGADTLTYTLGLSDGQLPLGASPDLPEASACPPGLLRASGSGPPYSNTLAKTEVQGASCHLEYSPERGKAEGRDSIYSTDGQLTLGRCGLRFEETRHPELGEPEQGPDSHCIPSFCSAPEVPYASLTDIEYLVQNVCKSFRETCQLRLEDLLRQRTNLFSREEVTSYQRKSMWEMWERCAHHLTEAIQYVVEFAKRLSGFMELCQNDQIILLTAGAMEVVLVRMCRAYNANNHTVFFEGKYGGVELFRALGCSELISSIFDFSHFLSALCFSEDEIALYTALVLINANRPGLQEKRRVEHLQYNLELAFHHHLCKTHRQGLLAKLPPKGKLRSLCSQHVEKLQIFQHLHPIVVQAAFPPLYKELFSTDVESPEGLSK
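In this cell-based reporter format, copper sulfate (700 uM final) drives Gal4–ROR gamma fusion expression from a metallothionein promoter in Drosophila Schneider cells; compounds preincubated 1 hr, reporter read after 20 hr at ambient temperature.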
Gal4-VP16 FLuc: VP16 counterscreen qHTS for inhibitors of ROR gamma transcriptional activity; actives 3.5% (n = 310,000); Drosophila S2 Gal4-VP16 UAS-luciferase, luminescence, 20 h; Potency, µM (titrated, usually from 53.6 µM), usual class: inhibitors;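 note: Gal4-VP16 expression switched on by copper sulfate through the metallothionein promoter; nearly all actives have a fitted effect of over 50% in size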
Large screens that a line does not name were inactive. Unless noted, calls come from the whole dose curve; as a rule, active = well fitted curve in the direction sought with a large enough effect; inconclusive = small, poorly fitted or top-dose-only effect, or another doubt; inactive = no such curve, though single readings can be large; an effect the other way counts as inactive or inconclusive.

N#C/C(=C/c1ccc(N2CCOCC2)o1)c1ccc(Br)cc1	IL1B secr inh -106.0, MCF10A rerep 5.8µM, SW480 rereplic 5.8µM, Gal4-VP16 FLuc 5.62µM
Cc1ccc(NC(=S)N2CCN(CCN3C(=O)c4cccc5cccc(c45)C3=O)CC2)cc1	RORgamma inh 7.1µM, Gal4-VP16 FLuc inconclusive
CC(OC(=O)Cn1cnc2c1c(=O)n(C)c(=O)n2C)C(=O)NC1(C#N)CCCCC1 (stereo unspecified)	none (no result: RORgamma inh, Gal4-VP16 FLuc)
CCOC(=O)C1(CCCc2ccccc2)CCN(C(=O)c2ccoc2)CC1	none
Cc1cc(C)c2c(c1)c1nnc(SCCN3CCCCC3)nc1n2C	IL1B secr inh -72
CCC#CCOCC(=S)Nc1ccccc1	none (no result: IL1B secr inh, MCF10A rerep, SW480 rereplic)
Cc1noc(C)c1S(=O)(=O)Nc1ccc(C(C)C)cc1	MCF10A rerep 23.1µM, SW480 rereplic inconclusive
O=C(CSc1nnc(CNC(=O)C23CC4CC(CC(C4)C2)C3)n1-c1ccc(F)cc1)Nc1ccccc1	none
CO/N=C(/C)CCC(=O)OC[C@@H]1O[C@H](C#Cc2ccccc2)C=C[C@@H]1Oc1ccc(C)cc1	none (no result: IL1B secr inh, MCF10A rerep, SW480 rereplic)
COc1cccc(-c2nc(-c3ccccc3)c3ccc(Cl)cc3n2)c1	none (no result: MCF10A rerep, SW480 rereplic, RORgamma inh, Gal4-VP16 FLuc)
CCN(Cc1cnn(C)c1)C(=O)c1ccc(OC2CCN(S(=O)(=O)N(C)C)CC2)cc1	IL1B secr inh -68, Gal4-VP16 FLuc inconclusive
CCc1cc(C(=O)OC)c(NC(=O)CN2CCN(C(=O)c3ccco3)CC2)s1	none
CC(=C\c1ccccc1)/C=C1/SC(=S)N(CCC(=O)O)C1=O	MCF10A rerep inconclusive
OC(CNCc1ccco1)Cn1c2ccc(Br)cc2c2cc(Br)ccc21 (stereo unspecified)	IL1B secr inh -59, MCF10A rerep inconclusive, SW480 rereplic inconclusive, Gal4-VP16 FLuc inconclusive
C[C@H]1CN([C@@H](C)CO)S(=O)(=O)c2ccc(C#Cc3ccccn3)cc2O[C@@H]1CN(C)C(=O)C1CC1	none (no result: MCF10A rerep, SW480 rereplic, RORgamma inh, Gal4-VP16 FLuc)
CCOC(=O)c1ccc2c(c1)[nH]c(=S)n2CC	RORgamma inh 8.9µM, Gal4-VP16 FLuc inconclusive
S=C(NCc1ccc(Cl)cc1)NCc1ccccn1	RORgamma inh 16µM, Gal4-VP16 FLuc inconclusive
Cc1c(N2C(=O)/C(=C/c3ccc(N(C)C)cc3)N(C)C2=S)c(=O)n(-c2ccccc2)n1C	none (no result: RORgamma inh, Gal4-VP16 FLuc)
CCc1ccc(NC(=O)/C(C#N)=C/c2ccncc2)cc1	none
COc1cc(C(=O)Nc2nnc(C)s2)cc(OC)c1OC	RORgamma inh 7.08µM
COc1ccc(SC[C@H](Cc2ccccc2)N2CC[C@@H](O)CCC2=O)cc1	none (no result: RORgamma inh, Gal4-VP16 FLuc)
COc1ccc(CNc2ncnc3cc(OC)c(OC)cc23)cc1	RORgamma inh inconclusive
CCOc1cc(-c2noc(N)c2C(=O)OC)cc(OCC)c1OCC	IL1B secr inh -105.7, Gal4-VP16 FLuc inconclusive
CN(CCCN1CCOCC1)Cc1cn(C)nc1-c1ccccc1F	none
CCOC(=O)c1cc2c(=O)n3ccccc3nc2n(C(C)C)c1=NC(=O)c1c(-c2c(F)cccc2Cl)noc1C	MCF10A rerep inconclusive, SW480 rereplic 18.4µM
Cn1cccc1/C=C1\Cc2ccccc2C1=O	none
CCOC(=O)C1=C(C)N=c2sc(=Cc3ccc(OCC(=O)O)cc3)c(=O)n2C1c1ccc(Cl)cc1 (stereo unspecified)	none (no result: MCF10A rerep, SW480 rereplic, RORgamma inh, Gal4-VP16 FLuc)
Cc1cccc(C(=O)OC(C)C(=O)N2CCc3ccccc3C2)c1C (stereo unspecified)	none (no result: RORgamma inh, Gal4-VP16 FLuc)
C/C(=N\NC(=S)NCCc1ccccc1)c1cccs1	RORgamma inh 4.47µM, Gal4-VP16 FLuc 1.41µM (no result: SW480 rereplic)
Cc1ccc(CSc2nccc(-c3c(C)nc4ccccn34)n2)cc1	MCF10A rerep 3.7µM, SW480 rereplic inconclusive, RORgamma inh inconclusive
COc1ccc(CN(C)C(=O)c2ccc(COc3ccccc3)cc2)c(OC)c1	MCF10A rerep inconclusive, SW480 rereplic inconclusive
CC1CC2(C)Oc3ccccc3CC2C(C)C1CNCCCN(C)C (stereo unspecified)	IL1B secr inh inconclusive, MCF10A rerep 7.3µM, SW480 rereplic 5.2µM, RORgamma inh inconclusive, Gal4-VP16 FLuc inconclusive
CCCCn1cnc2c(SCc3ccc(Br)cc3)nc(N)nc21	IL1B secr inh -83.9, MCF10A rerep inconclusive (no result: RORgamma inh, Gal4-VP16 FLuc)
N/C(=N\OC(=O)c1cccc2ccccc12)c1ccc(Br)cc1	RORgamma inh 10µM, Gal4-VP16 FLuc 5.01µM
OC(c1ccc(F)cc1)c1nc(-c2ccc(F)c(Cl)c2)cs1 (stereo unspecified)	none (no result: MCF10A rerep, SW480 rereplic, RORgamma inh, Gal4-VP16 FLuc)
CN(c1ccccc1)S(=O)(=O)c1cccc(NC(=O)c2ccc3ncsc3c2)c1	IL1B secr inh -69
O=C(c1ccncc1)N1CCC2(CCCN(c3ccccc3)C2)CC1	none (no result: IL1B secr inh, MCF10A rerep, SW480 rereplic)
C/C(=N\NC(=S)NC(C)C)c1cccc([N+](=O)[O-])c1	RORgamma inh 1.26µM, Gal4-VP16 FLuc 3.98µM
COC(=O)Cn1c(=O)c2c(n(Cc3ccccc3)c1=O)N/C(=C/c1ccc(OC)cc1)C2=O	MCF10A rerep 18µM, SW480 rereplic 21µM
CS/C(=N\S(=O)(=O)c1ccccc1)c1ccccc1	MCF10A rerep inconclusive
Cc1ccc(OCC(=O)NC(=S)Nc2ccc(S(=O)(=O)Nc3cc(C)on3)cc2)c(Br)c1	RORgamma inh inconclusive
C/C(=N/Nc1nc(C)c(C)s1)c1cccc([N+](=O)[O-])c1	RORgamma inh 11.2µM, Gal4-VP16 FLuc inconclusive
Cc1c(C=O)c(C=O)c(C)n1Cc1ccccc1	IL1B secr inh -93, MCF10A rerep 10µM, SW480 rereplic inconclusive
COc1ccccc1-c1cc(C(F)(F)F)c(C#N)c(=O)[nH]1	MCF10A rerep inconclusive
O=C(/C(=N/N=C/c1ccc(O)c(O)c1)c1ccccc1)c1ccccc1	IL1B secr inh -75.7, MCF10A rerep inconclusive, Gal4-VP16 FLuc inconclusive
Cc1ccc(NC(CC(=O)c2ccccc2)C(=O)O)cc1Cl (stereo unspecified)	MCF10A rerep inconclusive
CCOc1ccc2ccccc2c1/C=N\NC(=O)c1ccc([N+](=O)[O-])cc1	SW480 rereplic 23µM, RORgamma inh inconclusive
CCCn1c(C(C)Nc2nc(-c3cc(Cl)c(N)c(Cl)c3)cs2)nc2cc(Cl)c(N3CCCCC3)cc21 (stereo unspecified)	RORgamma inh 14µM
COc1ccc(NC(=O)CSc2cc(C)nc3c(-c4ccccc4)cnn23)cc1	MCF10A rerep 9.2µM, SW480 rereplic inconclusive
CCC(=O)N1c2ccc(S(=O)(=O)N3CCOCC3)cc2CC1C (stereo unspecified)	none
Cc1ccc(-c2nc(N)sc2-c2ccccc2)cc1C	IL1B secr inh inconclusive, MCF10A rerep 8.2µM, RORgamma inh 7.94µM, Gal4-VP16 FLuc 10µM
CC(C)CN1CCC2(CC1)CCN(C(=O)c1ccco1)CC2	none (no result: IL1B secr inh, MCF10A rerep, SW480 rereplic)
C=CCCOc1ccccc1C(N)=O	none
CCOCCCn1c(=N)c(S(=O)(=O)c2ccccc2)cc2c(=O)n3cc(C)ccc3nc21	MCF10A rerep 8.2µM, SW480 rereplic 5.8µM
